HP1b chromo inh – inhibitors of HP1-beta chromodomain binding to methylated histone tails; P83916; AlphaScreen HP1-beta / biotin-H3K9me3 peptide binding; Potency, µM (highest dose often 114 µM), without a hit: at the top dose activity change, negative = inhibition, hits mostly inhibitors; actives 0.56% (n = 390,000); AID 540317; further: nearly all actives have a fitted effect of over 70% in size
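Compound inhibition of the preformed complex between 50 nM HP1-beta and 50 nM biotinylated H3K9me3 peptide was read by AlphaScreen. Buffer was PBS pH 7.4 with 0.01% Tween-20. Incubations ran 30 min at room temperature, with 10 ug/mL donor/acceptor beads.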
BAZ2B block – BAZ2B (human) inhibition; Q9UIF8; AlphaScreen BAZ2B-H3K14Ac peptide displacement; Potency, µM (top dose mostly 114 µM), for the others: top-dose activity change, negative = inhibition, usual class: inhibitors; actives 4.4% (n = 360,000); AID 504333; further: on the % scale 0 is the no-effect control and ±100 the full control effect; nearly all actives have a fitted effect of over 60% in size
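AlphaScreen displacement of biotin-H3(5-23)K14Ac peptide (50 nM final) from BAZ2B (50 nM final) in PBS pH 7.4, 0.01% Tween-20; complex preformed 30 min RT, then compounds (top 110 uM) 30 min RT, beads 20 min dark.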
G9a block – blocks human histone lysine methyltransferase G9a; Q96KQ7; G9a H3K9 monomethylation, AlphaScreen, 2 h; Potency, µM (titrated, usually from 102 µM), without a hit: at the highest dose activity, negative = inhibition, most hits filed as inhibitors; actives 8.8% (n = 350,000); further: on the % scale 0 is the no-effect control and ±100 the full control effect; nearly all actives have a fitted effect of over 75% in size
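Step 1: enzyme (final 20 nM) with compound, 15 min RT. Step 2: substrate peptide 500 nM and SAM 20 uM, 2 h RT. Step 3: anti-H3K9me1 antibody and AlphaScreen beads, 10 min, then plate read.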
JMJD2A Tudor – JMJD2A Tudor domain (human) inhibition. O75164. AlphaScreen JMJD2A-Tudor / H3K4me3 peptide binding. Potency, µM (titrated, usually from 114 µM), inactives show top-dose activity change, negative = inhibition, actives largely listed as inhibitors. actives 4.4% (n = 390,000); further: on the % scale 0 is the no-effect control and ±100 the full control effect; nearly all actives have a fitted effect of over 50% in size
L3MBTL1 inh – blocks human L3MBTL1. AID 485360. AlphaScreen L3MBTL1–H3K9me1 peptide binding. actives 0.66% (n = 230,000). Potency, µM (series often up to 57.1 µM), without a hit: at the highest dose activity, negative = inhibition, actives largely listed as inhibitors. Q9Y468; further: on the % scale 0 is the no-effect control and ±100 the full control effect; nearly all actives have a fitted effect of over 60% in size
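Read-out is AlphaScreen signal from streptavidin donor and nickel chelate acceptor beads (10 ug/mL final each) bridging L3MBTL1 (50 nM) and biotinylated K9-monomethylated H3(1-15) peptide (75 nM), after 30 min compound exposure at room temperature.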
* hit, by the source's call; ? = inconclusive; . = no result given; ! = a repeat was not active; [ ] = remark or other dose. A selection: hits, their analogues and other compounds. The true share with any hit is near 11%. The call rests on the fitted dose curve; in most records, active means well fitted inhibition curve with a large enough effect; inconclusive means small, poorly fitted or top-dose-only effect; inactive means no such curve, though single readings can be large or run the other way. Potency means the concentration at half of the fitted maximal effect.

SMILES	HP1b chromo inh	BAZ2B block	G9a block	JMJD2A Tudor	L3MBTL1 inh
COCc1n[nH]c(=S)n1-c1ccccc1	38%	2%	40µM*	40µM*	.
Cc1cc2c(cc1S(=O)(=O)N(C)CC(=O)Nc1cccc(C#N)c1)OCC(=O)N2	34%	-1%	-6%[59 µM]	8%	.
CCOC(=O)CC1=CCc2c1ccc(OC)c2OC	21%	.	.	-6%	.
N#Cc1c(Sc2ncc(C(F)(F)F)cc2Cl)nsc1C/C=N\OCc1ccccc1Br	-22%	45µM*	20µM*	?	.
Cc1cccc2sc(NNC(=O)c3cc(-c4cccs4)nc4ccccc34)nc12	41%	3.5µM*	32µM*	?	?
COc1cc(CN2CCCC(C)C2)cc([N+](=O)[O-])c1O (stereo not given)	2%	-9%	-19%[59 µM]	-11%	-6%
O=C(O)C1Nc2c(O)cc(Cl)c([N+](=O)[O-])c2C2C=CCC12 (stereo not given)	4.5µM*	1.4µM*	2.8µM*	11µM*	0.32µM*
O=C(O)Cc1ccc(N=Nc2c(O)c(C(=O)O)cc3ccccc23)cc1	50µM*	28µM*	40µM*	56µM*	25µM*
COc1ccc(C(=O)C2CCCN(Cc3cccn3-c3ccc(Cl)cn3)C2)c(OC)c1 (stereo not given)	-16%	56µM*	-19%	-29%	-9%
CC1CCCN(c2c([N+](=O)[O-])c(=O)oc3ccccc23)C1 (stereo not given)	27%	8%	45µM*	-8%	-1%
COC(=O)C1=C(C)N(Cc2ccc(OC)cc2)C(=O)/C1=C\c1ccco1	?	13µM*	10µM*	40µM*	-29%
COc1ccccc1-c1nnc(NC(=O)c2ccc(S(=O)(=O)N3CCOCC3)cc2)o1	39%	17%	77%[12.7 µM]	79µM*	.
CN(C)c1ccc(CNC(=O)c2sc3ncccc3c2-n2cccc2)cc1	?	18µM*	22µM*	28µM*	.
CCOC(=O)c1sc(NC(=O)c2c(C)nn(Cc3ccccc3)c2C)cc1C	15%	-2%	50µM*	-7%	-4%
NS(=O)(=O)c1ccc(NC(=S)NC2CC2)cc1	-11%	-26%	10µM*	-15%	0%
Clc1ncc(C#Cc2ccccc2)c2ncncc12	6%	.	.	-29%	.
COc1cccc(NC(=O)Cn2c(=O)n(CC(=O)NCc3ccc(C)cc3)c(=O)c3sccc32)c1	3%	-12%	-27%[59 µM]	-14%	.
Cc1ccc2nc(-c3ccc(Cl)c(NC(=O)c4ccc5c(c4)OCCO5)c3)oc2c1	35%	-14%	7%[59 µM]	-12%	.
COc1cn(-c2ccccc2)nc1C(=O)Nc1ccc(C)cc1Cl	23%	79µM*	?	?	.
CS(=O)(=O)N1CCN(c2ccc([N+](=O)[O-])c(NCc3ccc(Cl)cc3)c2)CC1	8%	?	25%[59 µM]	89µM*	7%
CCOc1ccc(S(=O)(=O)NCc2cccn2Cc2cccc(C)c2)cc1	3%	-3%	-7%[59 µM]	-18%	.
Cc1ccc(-c2nc3ccccc3[nH]2)s1	54%	-3%	7.9µM*	-2%	-9%
CCCNC(=O)c1ccc2c(=O)c(O)c(-c3ccc(C)cc3)[nH]c2c1	43%	2%	16%[59 µM]	11%	.
COC(=O)c1cc(S(=O)(=O)N2CCN(c3ccc(C)cc3C)CC2)cn1C	-21%	-10%	-22%[59 µM]	-26%	.
CCOc1ccc(C(=O)Nc2ccccc2C(=O)OCc2cc(=O)n3nc(C4CC4)sc3n2)cc1	25%	-11%	1%[12.7 µM]	1%	.
SMILES	HP1b chromo inh	BAZ2B block	G9a block	JMJD2A Tudor	L3MBTL1 inh
COc1ccc(CCNC(=O)COC(=O)c2ccccn2)cc1	?	.	.	-12%	7%
CCCCc1nn2c(=O)cc(COC(=O)C3CCCCC3)nc2s1	27%	1%	7%[59 µM]	-5%	.
CN(C)c1ccc(CNc2nc(-c3ccco3)nn2C(=O)c2cccc([N+](=O)[O-])c2)cc1	?	35µM*	7.9µM*	45µM*	.
COc1ccc(/C=N/N=C2/NC(=O)C(CC(=O)O)S2)cc1OCc1ccc(Cl)cc1 (stereo not given)	15%	?	-7%	?	-1%
Cc1cc(C)c(C)c(N=Nc2nc3ccccc3n2C)c1C	13µM*	7.9µM*	11µM*	11µM*	?
COc1cc(NC(=O)c2cc3nc(-c4ccc(C)cc4)cc(C(F)(F)F)n3n2)cc(OC)c1OC	3%	-2%	-10%[59 µM]	-19%	.
CCC1=Nc2cc(C(=O)N3CCCCC3)ccc2Sc2ccc(C)cc21	0%	-32%	?	?	.
C=CCN1C(=O)/C(=C\c2cccs2)C(C(=O)OC)=C1C	?	40µM*	50µM*	?	.
COc1ccc(NC(=O)COCc2cc(-c3ccco3)on2)cc1Cl	-7%	-38%	-33%[59 µM]	-5%	.
CCNc1nc(NCC)n2c(SCC(=O)Nc3ccc(C)cc3Br)nnc2n1	13%	.	.	-12%	-3%
COc1ccc(N2CCN(c3ccc(NC(=O)NN)cc3)CC2)cc1	-3%	-36%	45µM*	?	-13%
COc1cc(OC)cc(-c2nnc3n2N=C(c2cc(OC)ccc2OC)CS3)c1	.	.	.	-29%	.
Cc1ccc(S(=O)(=O)N2CCN(Cc3ccco3)CC2)c(C)c1	25%[57 µM]	-23%	.	-19%	.
Cc1cc2cc(C(c3nnnn3C3CCCC3)N(Cc3cccnc3)Cc3ccco3)c(=O)[nH]c2cc1C (stereo not given)	14%	-1%	?	-29%	.
O=C(CN1CCN(S(=O)(=O)c2ccc(C(F)(F)F)cc2)CC1)N1CCNC1=O	40%	-4%	9%[12.7 µM]	4%	0%
O=c1c2cccnc2n(Cc2ccccc2F)c(=O)n1Cc1ccccc1Cl	36%	4%	1%[59 µM]	-11%	.
CCc1cccc(N(C(=O)c2csnn2)C(C(=O)NC(C)(C)C)c2ccncc2)c1 (stereo not given)	-5%	?	33%	56µM*	-10%
COc1cccc(CN2CCc3ccc(NC(=O)CCc4ccc(C)cc4)cc3C2)c1O	11%	?	40µM*	-24%	.
CCOc1ccccc1-n1c(=S)sc2c(=O)n(-c3ccc(C)cc3)c(=S)[nH]c21	-18%	-23%	10µM*	?	.
CN(CC(=O)Nc1cccc(C(F)(F)F)c1)Cc1ccccc1	55%	38%	13%[59 µM]	15%	.
O=[N+]([O-])/C(C(=C(Cl)Cl)N1CCOCC1)=C1\NCCO1	49%	?	.	-1%	-3%
COc1ccc(C2CC(c3ccccc3)=NN2C(=O)COC(=O)c2cccnc2)cc1 (stereo not given)	38%	-37%	18µM*	-8%	-11%
CCOc1ccc(C(=O)N2CCN(C(=O)c3ccco3)CC2)cc1OCC	27%	-1%	23%[12.7 µM]	-6%	8%
COC(=O)c1cc(NC(=O)c2ccc([N+](=O)[O-])cc2)c(=O)oc1C	55%	-19%	?	-13%	3%
CCN(C(=O)c1cc2c(s1)-c1ccccc1OC2)c1cc(Cl)ccc1OC	94%	42%	31%[59 µM]	43%	.
O=C(Nc1cccc(F)c1)C1CCN(c2nc3ccccc3[nH]2)CC1	28%[57 µM]	-1%	5%[59 µM]	0%	.
COc1ccc(NC(c2ccccc2)c2ccncc2)cc1 (stereo not given)	8%	71µM*	7.1µM*	45µM*	.
Cc1ccc2nc(NC(=O)COC(=O)c3ccc(Br)o3)sc2c1	10%	43%	?	45µM*	-40%
CCN1C(=O)/C(=C/C=C2/SCCN2C)SC1=S	-11%	-19%[57.1 µM]	8.9µM*	9%[11.4 µM]	-8%

Screening results (PubChem BioAssay)
